A selection: hits, their analogues and other compounds. The true share with any hit is near 2.8%.
KKLEB tox – cytotoxicity in KKLEB CF airway cells, primary screen, cytotoxicity control for CF NF-kB inhibitor project, cell-based, uHTS, fluorescence assay plates; KKLEB CF airway cells viability, ATPlite luminescence, overnight; active compounds read low; cells stimulated with P. aeruginosa culture filtrate; activity change (cytotoxicity), % at 5 µM; hit rate 0.36% among 360,000;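 active means corrected activity change at or below -50% at 5 µM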
MITF TRPM1 inh – inhibitors of MITF-dependent TRPM1 promoter reporter, primary screen, cell-based, SK-MEL-5, single point, luciferase; hit rate 0.83% among 330,000; SK-MEL-5 TRPM1 promoter luciferase, 24 h; inhibition, % at 12.5 µM;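 active means mean inhibition across replicates of 60% or more, whatever share of single replicates reaches that level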
CF NFkB inh – inhibitors of PAF-induced NF-kB signaling, primary screen, cell-based, GFP fluorescence, uHTS. KKLEB NF-kB-GFP reporter, GFP fluorescence overnight. inhibition, % at 5 µM. hit rate 0.86% among 360,000. AID 588850, 2011;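 active means at least 50% inhibition at 5 µM, scaled per plate between neutral and stimulator controls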;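 further: PAF is a Pseudomonas aeruginosa culture filtrate used as stimulus; plate controls were PAF-stimulated DMSO wells for no effect and unstimulated DMSO wells for full effect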
Shn3 3UTR inh – reduction of Shn3 3'UTR firefly luciferase signal, primary screen, Schnurri-3 inhibitor project, cell-based, Clone20 osteoblasts, set 2 | Clone20 osteoblast Shn3 3'UTR firefly luciferase, 24 h | inhibition, % at 12.5 µM | hit rate 0.52% among 360,000 | AID 588674, 2011;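 active means mean inhibition of at least 75% with every replicate also reaching 75%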;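 further: 0% = median of neutral control wells and 100% = pilot-screen positive control compound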
Peg3 promoter – Peg3 promoter-driven luciferase inhibitors, primary screen, cell-based, HeLa, luciferase luminescence; HeLa PEG-Prom luciferase reporter, overnight; inhibition, % at 20 µM; hit rate 1.7% among 360,000; AID 588405, 2011;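 active means inhibition of at least 50% at 20 µM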
HIF-2a inh – HIF-2a reporter inhibitors, primary screen, luminescence, 786-0 RCC cells; 786-0 RCC cells HIF-2a reporter, luciferase luminescence, overnight; hit rate 0.72% among 360,000; inhibition, % at 18.8 µM;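 active means inhibition of the luminescence signal of 40% or more relative to plate controls, in a single-dose primary screen at 18.75 µM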
CF NFkB inh conf – inhibitors of PAF-induced NF-kB signaling, retest, confirmation, cell-based, GFP fluorescence, single concentration. KKLEB CF airway cells, overnight. shares compounds with CF NFkB inh. inhibition, % at 5 µM. hit rate 64% among 1,300; in the data active means inhibition above about 40%;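 further: stimulus PAF is a Pseudomonas aeruginosa filtrate and not platelet activating factor; plate controls were DMSO wells with stimulus for no effect and unstimulated DMSO wells for full effect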
The depositor's hits bear a star; / = not tested or not shown; ! = a repeat was not active.

SMILES	KKLEB tox	MITF TRPM1 inh	CF NFkB inh	Shn3 3UTR inh	Peg3 promoter	HIF-2a inh	CF NFkB inh conf
COc1cccc(CNC(=O)CN2CCC(c3nc4ccc(C)cc4[nH]3)CC2)c1	-13	-1	56*	3	5	19	10
COCCCN(Cc1ccco1)C(=O)Cn1ncc2c([nH]c3ccccc32)c1=O	8	11	9	1	29	4	/
CN(C)CCCN(C(=O)CCOc1ccccc1)c1nc2ccc(F)cc2s1	-35	9	91*	-16	72*	6	69*
Cc1ccc(SCC(=O)N2N=CCC2c2ccccc2)cc1 (stereo not given)	1	-3	-11	-14	-38	-78	/
O=C(NC1CCCCC1)c1ccc([N+](=O)[O-])o1	-14	44	32	-16	47	13	/
O=C(c1cc([N+](=O)[O-])ccc1N1CCOCC1)N1CCN(c2ccccc2)CC1	-37	57	53*	3	-11	22	59*
O=C(NC1CCCCNC1=O)c1ccco1 (stereo not given)	-2	-4	8	-10	11	17	/
COc1cccc(-c2ccc3ncnc(NCc4cc(C)cs4)c3c2)c1	4	-1	71*	-5	24	12	78*
CCN(Cc1ccncc1)C(=O)c1cc(COc2c(C)cccc2C)on1	-24	-29	24	4	-26	-99	/
CCC(C)(C)c1ccc(OCC(=O)Nc2ccncc2)cc1	-2	-3	-12	6	-7	-11	/
Nc1ncnc(NCc2ccc(F)cc2)c1[N+](=O)[O-]	-24	1	64*	5	-6	8	64*
Oc1ccc(CCNc2ncnc3ccc(Cl)cc23)cc1	-2	33	70*	88*	10	11	89*
COc1ccc(OC)c(/C=C/C(=O)N2C(=O)c3cccc(N)c3C2=O)c1	-40	55	60*	92*	64*	7	37
CCCCC(=O)Nc1cc(OC)c(NC(=S)Nc2ccc(OC)cc2)cc1OC	-6	-5	-4	2	25	-6	/
O=C(/C=C/c1ccccc1Cl)c1ccc(O)cc1	-10	-12	59*	-9	-71	-237	-38
O=[N+]([O-])c1ccc2[nH]c(O)c(N=NC3CS(=O)(=O)CC3O)c2c1 (stereo not given)	-24	-8	-4	22	1	14	/
Cn1c(=O)c(S(=O)C2CCCCC2)c(O)c2ccccc21 (stereo not given)	-8	-9	-8	-4	22	22	/
COc1ccc(NC(=O)NCCCN2CCC(Cc3ccccc3)CC2)cc1	-1	-23	-1	1	17	-7	/
CC1CC(=O)N(CC(=O)NCc2ccccc2)c2ccccc2S1(=O)=O (stereo not given)	10	-6	-8	19	8	4	/
C[C@H]1CN([C@@H](C)CO)S(=O)(=O)c2ccc(-c3ccc(C#N)cc3)cc2O[C@H]1CN(C)C(=O)CN(C)C	-3	/	1	-7	-3	0	/
COc1ccc(/C(N)=N/OC(=O)CC2CCCCC2)cc1	8	-36	-45	-21	-172	-248	/
Cc1nc([N+](=O)[O-])c(Br)n1CC(=O)c1ccc(Br)cc1	-42	32	53*	36	38	35	11
CCN1CCN(Cc2ccc(NC(=O)c3ccc(C)c(NC(=O)c4cccc5[nH]ccc45)c3)cc2C(F)(F)F)CC1	-15	4	54*!	49	42	-23	49*
CCN(CC)C(=O)CSc1nnc2nnc3cc(C)ccc3n12	-1	41	-4	/	5	3	/
CCOc1cccc(-c2nnc3sc(C4CCCCC4)nn23)c1	-11	-14	66*	14	-7	-26	85*
SMILES	KKLEB tox	MITF TRPM1 inh	CF NFkB inh	Shn3 3UTR inh	Peg3 promoter	HIF-2a inh	CF NFkB inh conf
c1ccc(C2[C@H]3CN(Cc4cccnc4)[C@H](c4ccccc4)C34CC2(c2ccccc2)C4)cc1 (stereo not given in full)	-19	16	53*	3	7	-19	5
COc1ccc2c(c1)c(C(C)=O)c(C)n2-c1ccccc1	5	11	36	7	3	12	/
Cc1onc(-c2c(F)cccc2Cl)c1C(=O)Nc1cc(S(=O)(=O)N2CCCCC2)ccc1O	-14	3	56*	-2	42	2	48*
CC(=O)Oc1ccc(N(C(C)=O)S(=O)(=O)c2ccc(Cl)cc2)c2ccccc12	-12	17	86*	2	4	23	70*
Nc1cc2c(cc1Br)-c1ccccc1C2=NO	10	-20	50*	-58	-315	-197	61*
Cn1c(SCc2ccccc2)nccc1=O	22	1	-25	4	0	-7	/
CCCNC(=O)NC(=O)COc1ccc(-c2ccc(C#N)cc2)cc1	-4	5	-23	18	7	9	/
CCN1CCN(Cc2ccc(NC(=O)c3ccc(C)c(NC(=O)c4ccno4)c3)cc2C(F)(F)F)CC1	-4	-6	56*	18	18	12	69*
Fc1ccccc1-c1csc(=Nc2cccnc2)n1CCCn1ccnc1	-13	-10	66*	52	-67	-33	71*
Cc1c(CC(=O)O)c(=O)oc2c(C)c(OCc3ccc(F)cc3Cl)ccc12	-2	-2	12	7	-3	21	/
c1cncc(-c2ccc3ncnc(NCc4ccc5c(c4)OCO5)c3c2)c1	-13	-6	55*	6	18	19	65*
CC(=O)Nc1nonc1-c1nc2ccccc2n1CC1CC1	-22	6	60*	11	21	-8	45*
O=C(Nc1cccc(-c2cnc3ccccc3n2)c1)c1cccc(NC(=O)c2ccco2)c1	-10	36	67*	24	46	-69	108*
CC1(C)Cc2nc(-c3ccccc3)nc(SCC(=O)N3CCCC3)c2CO1	16	-6	-8	3	8	15	/
c1cc(-c2cnc3cccnn23)c2cccnc2c1	-21	/	75*	5	6	28	51*
COc1ccc(-c2cn[nH]c2C)cc1	-18	-5	53*	1	-2	8	11
